Experimental data published in PubChem BioAssay.
Calls of active or inactive are those of the source.

Tests used:
[1] = test system: XIP peptide (Xip251-270) binding; assay: small-molecule binders of XIP peptide, primary screen, biochemical, small-molecule microarray, fluorescence 635/667 nm, 0.1 µg/mL protein (AID 1182); conditions: fluorescent protein binding, 635 nm, higher = more signal, called active from +8 up or from −8 down
[2] = test system: XIP peptide (Xip251-270); assay: small-molecule binders of XIP peptide, primary screen, biochemical, small-molecule microarray, fluorescence 635/667 nm, 0.5 µg/mL protein (AID 1183); conditions: small-molecule microarray binding, fluorescence 635 nm; higher = more signal
[3] = Plasmodium falciparum growth inhibition, primary screen, strain 3D7, DAPI fluorescence, 100 nL (AID 1184);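 note: parasites grown inside human red blood cells in medium with human serum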; conditions: P. falciparum 3D7 growth, 3 d, higher = more signal
[4] = molecular target: Homeobox protein Hox-A13 (Mus musculus) (UniProt Q62424); assay: inhibitors of HoxA13-DNA binding, primary screen, biochemical, fluorescence polarization, labeled oligonucleotide (AID 1185); conditions: 15 min, higher = more signal, called active from +8 up or from −8 down
Chain of Homeobox protein Hox-A13 (Mus musculus) (Q62424 whole entry, looked up): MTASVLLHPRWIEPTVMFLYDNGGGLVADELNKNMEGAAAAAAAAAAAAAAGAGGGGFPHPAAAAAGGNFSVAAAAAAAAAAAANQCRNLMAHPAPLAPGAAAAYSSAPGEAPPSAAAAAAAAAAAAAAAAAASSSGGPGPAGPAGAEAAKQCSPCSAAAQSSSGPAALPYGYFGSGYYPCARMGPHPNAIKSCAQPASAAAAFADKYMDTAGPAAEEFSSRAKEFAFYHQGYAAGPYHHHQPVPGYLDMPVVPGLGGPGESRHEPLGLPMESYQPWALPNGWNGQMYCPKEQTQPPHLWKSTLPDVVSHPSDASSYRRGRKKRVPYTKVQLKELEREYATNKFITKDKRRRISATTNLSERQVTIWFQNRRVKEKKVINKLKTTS

Row | Compound | composite z-score [1] | composite z-score [2] | z-score [3] | z-score [4]
1 | O=C1[C@H]2[C@H]3[C@H](O)[C@H](O)CC(=NOC[C@@H](O)COCc4ccco4)[C@H]3CC[C@H]2C(=O)N1C[C@@H]1CCCO1 | -0.149 (inactive) | 0.605 | 0.523 | -0.514 (inactive)
2 | CCc1cc2c(nc1CC)CCN(CCC(C)=NOC[C@H]1O[C@H](c3ccccc3)C=C[C@@H]1Oc1ccc(OC)cc1)C2 | 0.248 (inactive) | 0.431 | -1.63 | -3.13 (inactive)
3 | CCc1cc2c(nc1CC)CCN(CCC(C)=NO[C@H](C)c1cn([C@H](CO)Cc3ccccc3)nn1)C2 | 0.076 (inactive) | 0.284 | -1.91 | -5.78 (inactive)
4 | CO[C@H]1COC(=O)CCC[C@@H](C)[C@H](OC)COC(=O)[C@@H](C)NC(=O)CC=C[C@@H]1C | -0.157 (inactive) | -0.0673 | -1.29 | -1.94 (inactive)
5 | CCOC(=O)[C@H](Cc1ccccc1)NC(=O)OC1CC(CCC2CC(CC)=NO2)OC2(CCCC(COC(=O)NCCC(C)C)O2)C1 (stereo not given in full) | 0.654 (inactive) | 0.527 | -1.04 | -5.07 (inactive)
6 | CCOC(=O)[C@H](CC(C)C)NC(=O)CCC1CC(OC(=O)NCCc2ccc(F)cc2)CC2(CCCC(COC(=O)NCCC(C)C)O2)O1 (stereo not given in full) | -0.0575 (inactive) | -0.228 | -0.329 | -2.83 (inactive)
7 | COC(=O)CC=C[C@@H](C)[C@@H](C=NO[C@@H]1O[C@H](COC(C)=O)[C@@H](OC(C)=O)[C@H](OC(C)=O)[C@H]1OC(C)=O)OC | -0.865 (inactive) | -0.17 | -0.0925 | -2.16 (inactive)
8 | CC[C@@H](c1ccccc1)n1c(=O)n2n(c1=O)[C@H]1[C@H](O)[C@@H]3O[C@@H]3C(=O)[C@H]1CC2 | -0.144 (inactive) | 0.0999 | -1.22 | -1.59 (inactive)
9 | CO[C@H]1COC(=O)CCC[C@@H](C)[C@H](OC)COC(=O)[C@@H]2CCCN2C(=O)CC=C[C@@H]1C | 0.0072 (inactive) | 0.497 | -0.74 | -0.0208 (inactive)
10 | CCOC(=O)C1=NO[C@]2(C=C(Br)C3(OCCCO3)[C@H]3O[C@H]32)C1 | -0.788 (inactive) | 0.857 | 0.99 | 0.136 (inactive)
11 | COC(=O)CC=C[C@@H](C)[C@@H](C=NOC[C@H]1O[C@H](c2ccccc2)C=C[C@@H]1Oc1ccc(OC)cc1)NS(=O)(=O)c1ccc(C)cc1 | -0.0195 (inactive) | -0.827 | -0.683 | -2.52 (inactive)
12 | Cc1ccc(S(=O)(=O)N[C@H]2COC(=O)CC=C[C@@H](C)COC(=O)CC=C[C@@H]2C)cc1 | 0.172 (inactive) | 0.921 | 0.641 | -1.06 (inactive)
13 | CC(CCN1CCCc2nc(C)c(C)cc21)=NOC(C)CN1CCCCc2nc(C)c(C)cc21 (stereo not given) | -0.053 (inactive) | 0.725 | -0.153 | -6.78 (inactive)
14 | COC(=O)CC=C[C@@H](C)[C@@H](C=NO[C@H](C)c1cn([C@H](CO)Cc2ccccc2)nn1)NS(=O)(=O)c1ccc(C)cc1 | -0.418 (inactive) | 0.126 | 0.346 | -6.42 (inactive)
15 | CO[C@@H]1COC(=O)CC=C[C@@H](C)[C@@H]2C=C[C@H](O)[C@@H](COC(=O)CC=C[C@H]1C)O2 | 0.0592 (inactive) | 0.853 | 0.338 | -2.1 (inactive)
16 | COCCNC(=O)OCC1CCCC2(CC(OC(=O)NCc3ccc4c(c3)OCO4)CC(CCC(=O)N[C@@H](C)C(=O)OC)O2)O1 (stereo not given in full) | 0.412 (inactive) | 0.623 | -2 | -6.4 (inactive)
17 | CON=C[C@@H](C)[C@H](OCc1ccccc1)C(C)C | -0.372 (inactive) | -0.647 | -1.11 | 3.84 (inactive)
18 | COC(=O)[C@@H]1CC[C@@H](C)[C@H](c2ccc(Br)cc2)N1 | -0.0456 (inactive) | 0.0425 | 0.303 | -1.98 (inactive)
19 | CO[C@H](C1CCCCC1)[C@H](C)C=CCC(=O)OCCCc1ccccc1 | -0.74 (inactive) | 0.628 | -0.45 | 1.25 (inactive)
20 | O=C1C[C@@H](O)[C@@H](O)[C@@H]2[C@@H]3C(=O)N(Cc4ccccc4)C(=O)[C@@H]3CC[C@@H]12 | 0.245 (inactive) | 0.5 | 0.328 | -0.967 (inactive)
21 | CO[C@H]1COC(=O)[C@@H](Cc2ccccc2)NC(=O)[C@@H](C)COC(=O)CCC[C@@H]1C | 0.0283 (inactive) | 0.171 | -0.0331 | -0.733 (inactive)
22 | CCN1C(=O)[C@@H]2[C@H]3C(=CC[C@@H]2C1=O)C1(OCCCO1)[C@H]1O[C@H]1[C@H]3O | 0.645 (inactive) | 0.689 | -1.63 | -10.9 (active)
23 | COc1ccc(O[C@H]2C=C[C@@H](c3ccccc3)O[C@@H]2COC(=O)CCC(C)=NOC[C@@H](O)[C@H]2O[C@@H]3OC(C)(C)O[C@@H]3[C@H]2O)cc1 | 0.162 (inactive) | -0.0871 | 0.651 | -5.83 (inactive)

Row | Compound | composite z-score [1] | composite z-score [2] | z-score [3] | z-score [4]
24 | COC(=O)CC=C[C@@H](C)[C@@H](C=NO[C@@H](C)c1cn([C@H](CO)Cc2ccccc2)nn1)OC | -0.179 (inactive) | 0.0522 | 0.141 | -0.41 (inactive)
25 | CCCCC#C[C@@H]1C=C[C@H](OC(C)=O)[C@@H](COC(C)=O)O1 | 1.45 (inactive) | 0.641 | 0.247 | -4.35 (inactive)
26 | CC(C)CON=C1C[C@@H](O)[C@@H](O)[C@@H]2[C@@H]3C(=O)N(C(C)(C)C)C(=O)[C@@H]3CC[C@H]12 | 1.9 (inactive) | 0.494 | 1.75 | -0.219 (inactive)
27 | CO[C@H]1COC(=O)CC=C[C@H](C)[C@@H](OC)COC(=O)[C@@H](C)NC(=O)CC=C[C@@H]1C | -0.303 (inactive) | 0.54 | -0.297 | -1.25 (inactive)
28 | COc1cccc([C@@H]2Oc3ccc(OC)cc3C(=O)[C@H]2O)c1 | 0.565 (inactive) | 0.65 | -1.09 | -0.169 (inactive)
29 | COC(=O)C1=C(C)N(Cc2ccccc2)[C@]23O[C@](C(=O)OC)(C(=O)N2[C@@H]1c1ccccc1)C(C(=O)OC)=C3C(=O)OC | 1.49 (inactive) | 0.435 | -1.08 | -3.67 (inactive)
30 | CCOC(=O)[C@H](CC(C)C)NC(=O)CCC1CC(OC(=O)NCc2ccc3c(c2)OCO3)CC2(CCCC(COC(=O)NCC3CCCCC3)O2)O1 (stereo not given in full) | 0.269 (inactive) | 0.0826 | -1.77 | -6.18 (inactive)
31 | Cc1cc2c(nc1C)CCCN2CC(O)CN1CCCc2nc(C)c(C)cc21 | 0.6 (inactive) | -0.134 | -0.958 | -3.33 (inactive)
32 | CO[C@H]1COC(=O)[C@@H](C)COC(=O)[C@H](C)NC(=O)CC=C[C@H]1C | -0.166 (inactive) | 0.564 | -0.455 | -0.236 (inactive)
33 | CC(C)=CCCC(C)=CCON=C1C[C@@H](O)[C@@H](O)[C@@H]2[C@@H]3C(=O)N(C(C)(C)C)C(=O)[C@@H]3CC[C@@H]12 | -0.119 (inactive) | 0.233 | -1.34 | -1.09 (inactive)
34 | Cc1cc2c(nc1C)CCCCN2CC(C)ON=C1[C@H]2CCn3c(=O)n(-c4ccccc4)c(=O)n3[C@H]2[C@H](O)[C@@H]2O[C@H]12 (stereo not given in full) | -0.239 (inactive) | 0.7 | -1.94 | -4.23 (inactive)
35 | CCOC(=O)[C@H](CC(C)C)NC(=O)CCC1CC(OC(=O)NCCc2ccc(F)cc2)CC2(CCCC(COC(=O)NCCOc3ccccc3)O2)O1 (stereo not given in full) | 0.679 (inactive) | 0.31 | -2.02 | -6.97 (inactive)
36 | CCOC(=O)[C@H](CC(C)C)NC(=O)CCC1CC(OC(=O)NCCc2ccc(F)cc2)CC2(CCCC(COC(=O)NCC(c3ccccc3)c3ccccc3)O2)O1 (stereo not given in full) | 0.298 (inactive) | 0.836 | -1.02 | -6.92 (inactive)
37 | CC(C)=CCCC(C)=CCON=C1C[C@@H](O)[C@@H](O)[C@@H]2[C@@H]3C(=O)N(C(C)(C)C)C(=O)[C@@H]3CC[C@H]12 | -0.007 (inactive) | 0.427 | 1.46 | 0.263 (inactive)
38 | COc1ccc(C#C[C@@H]2C=C[C@H](OC(C)=O)[C@@H](COC(C)=O)O2)cc1 | 3.11 (inactive) | 0.443 | 0.714 | -2.53 (inactive)
39 | COC(=O)[C@@H]1CC[C@H](C)[C@@H](c2ccc(C)cc2)N1C(=O)c1ccc(C=NO[C@@H](C)c2cn([C@H](CO)Cc3ccccc3)nn2)cc1 | -0.0658 (inactive) | 0.739 | -0.309 | -5.13 (inactive)
40 | CC(C)=CCCC(C)=CCON=C1C[C@@H](O)[C@@H](O)[C@@H]2[C@@H]3C(=O)N(c4ccc(F)cc4F)C(=O)[C@@H]3CC[C@H]12 | -0.163 (inactive) | 0.37 | 0.0436 | -2.5 (inactive)
41 | CC(CCN1CCCCc2nc(C)c(C)cc21)=NO[C@H](C)c1cn([C@H](CO)Cc2ccccc2)nn1 | -0.28 (inactive) | 0.542 | -1.56 | -5.13 (inactive)
42 | CCOC(=O)NN=C1C[C@@H](O)[C@@H](O)[C@@H]2[C@@H]3C(=O)N(Cc4ccc5c(c4)OCO5)C(=O)[C@@H]3CC[C@H]12 | 2.21 (inactive) | -0.437 | -0.948 | -0.227 (inactive)
43 | CC(C)=NOC[C@@H](C)[C@H](OCc1ccccc1)C(C)C | -0.0088 (inactive) | 0.177 | -0.89 | 1.47 (inactive)
44 | CC(C)CON=C1C[C@@H](O)[C@@H](O)[C@@H]2[C@@H]3C(=O)N(C4CCCCC4)C(=O)[C@@H]3CC[C@H]12 | 0.273 (inactive) | 0.793 | -0.0504 | 0.866 (inactive)
45 | COC(=O)[C@H](C)NC(=O)CCC1CC(OC(=O)NCc2ccc3c(c2)OCO3)CC2(CCCC(COC(=O)NCC(c3ccccc3)c3ccccc3)O2)O1 (stereo not given in full) | 1.93 (inactive) | 0.699 | -1.77 | -6.84 (inactive)
